Test results reported in the supplement of paper PMC6555819.

Assays:
Assay in all cases: PBM binding z-score (relative to random genomic background probes); higher = stronger binding; sequences stand for … in GC…GCGATTGACAGCGTAGAATGAAGG
[1] = test system: RARb homodimer (NR concentration 270 nM)
Outline: (§1)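 Scanned fluorescence from custom Agilent 4×180K protein-binding microarrays was regression-normalized. Binding z-scores use random background probes as reference. Ligand-free nuclear receptor dimers were incubated on the arrays for 1 h and detected with antibodies against each partner (one per run).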

[2] = test system: RARg:RXRa (NR concentration 270 nM, RXRa partner concentration 90 nM)
Outline: as §1

[3] = test system: RARg homodimer (NR concentration 270 nM)
Outline: as §1

[4] = test system: RXRa DBDmut IVT, anti-RXR (DBD mutation: RXRa K156A/R161A, NR concentration 90 nM)
Outline: as §1

[5] = test system: RXRa homodimer (NR concentration 180 nM)
Outline: as §1

[6] = test system: THRa:RXRa (NR concentration 90 nM, RXRa partner concentration 90 nM)
Outline: as §1

[7] = test system: THRa homodimer (NR concentration 90 nM)
Outline: as §1

[8] = test system: VDR homodimer (NR concentration 270 nM)
Outline: as §1

Sequence	PBM binding z-score [1]	PBM binding z-score [2]	PBM binding z-score [3]	PBM binding z-score [4]	PBM binding z-score [5]	PBM binding z-score [6]	PBM binding z-score [7]	PBM binding z-score [8]
TATACAGGGTCAATGGCCAGAGTACGAATGTCGA	3.21	5	4.73	2.43	5.41	3.22	0.631	2.79
TAGCCTAGGTCATGTGCCAGTATACCACGCGAAC	2.84	3.83	4.32	1.26	3.14	2.91	1.55	0.739
AGAACGAGGGCACGCTGAGTTCATAGCAGAGTAG	2.79	4.31	3.34	3.17	3.08	3.31	0.849	7.01
AGTACAGGGTCACTAGGCCAGAGTAGGTACGAAT	3.49	5.25	5.26	2.61	5.43	3.41	1.04	2.39
GCGACTGGGGCATCAGTAGGTTACCATAACTTAA	0.91	0.793	0.519	0.0645	0.498	0.632	-0.249	-0.583
TCATGTAGGTAAAGGTGAAAGTCGAACGATATGA	1.61	1.69	1.37	0.705	1.91	1.28	0.0244	0.443
ATCGAAAGATCGACGAGGTGAGTATACACCGTTT	-0.514	0.223	0.471	-0.641	0.512	1.14	0.311	-0.18
TCTGCTAGGTCAACGAGGGTCAGCTAATCTGCTA	4.57	5.29	6.13	1.47	3.94	4.76	1.14	0.552
TCTAGTTGGTCACGGAGGTCACAGACGACGGGTA	4.64	4.79	4.98	1.02	5.24	3.72	2.35	2.78
CCGAGTAGGTTATGGGGCATTCCGGCAACGGTGA	1	0.266	0.307	-0.402	0.465	0.0973	0.142	0.147
CTCGAAAGGTCGTGCTCAGGTGAGTAGACCAAAC	2.36	5.23	3.76	1.79	4.83	3.96	0.703	0.392
CCTACTGGGCCAAGGTTATTGATCAGTCAAAGCA	0.487	0.504	0.249	-0.428	0.318	0.787	0.234	-0.0593
CCTACTGGGCCAAAAAGGTCATTGAGGCCGATAA	4.37	4.72	4.17	0.821	4.63	3.4	0.793	3.39
TCTATTAGTTGATTAGGGCAACCGCAACAGCGGA	0.671	0.648	0.445	0.932	0.721	0.679	0.272	0.125
CCAGCCAGGTGAAAGGTAACTCAGTCTGGTACGC	0.43	0.724	0.203	-0.519	1.37	1.55	0.326	-0.192
CGAAGTAGGTCATCCAGGACAGTGAATACATTGA	3.03	4.24	4.88	2.13	3.36	3.64	1.46	2.37
TCTAGTTGGTCACGGAGGTCAGACACGACGGGTA	3.9	3.72	3.75	1	3.4	2.79	1.39	1.56
CCTACTGGGCCATTCAGAGGTGATTGATCATATG	0.207	0.611	0.223	-0.252	0.178	0.505	-0.356	-0.44
CCTACTAGGCCATTCAGAGGTCATTGATCATATG	4.46	4.99	3.55	2.14	4.11	3.42	2.03	3.93

Sequence	PBM binding z-score [1]	PBM binding z-score [2]	PBM binding z-score [3]	PBM binding z-score [4]	PBM binding z-score [5]	PBM binding z-score [6]	PBM binding z-score [7]	PBM binding z-score [8]
CCTAGTTGGTCCGGAGGTCACACACCGGATATGA	3.85	4.35	3.68	0.525	4.56	3.62	2.86	2.79
TCGACTAGGTTACCAATGGGGCATTCAGCTTTCT	1.02	1.16	0.432	1.07	0.661	0.557	0.42	-0.0453
CCTCGCAGGCCAATCTGGGTCACTCAAGGCTTGA	2.37	1.18	1.63	0.29	0.763	3.93	0.712	0.14
ACTCAAAGTTCAGGACGAGGTAACGTAAAGCACG	3.56	4.83	5.29	3.38	3.39	4.03	1.98	2.46
AATACAGGGTCACTAGGCCGGAGTAGGTACGAAT	3.18	5.13	4.62	2.81	5.28	3.4	1.2	2.61
AACTCTAGGTAACCAAGTTCAGTGAATGCCGAAC	0.982	0.219	0.32	0.853	0.269	1.34	0.572	2.11
GCGACTGGAGCATCAGCAGGTTACCATAACTTAA	-0.0503	-0.127	-0.161	-0.526	0.0977	0.179	-0.37	-0.639
GCTGATAGGTCAGGTTGGTCAGCTAACGGGTACG	3.37	3.84	4.49	0.3	2.6	1.46	-0.126	0.351
ACTATTAGTTGACTTAGGGCATCCGATACGACGC	0.597	0.218	0.979	0.909	0.613	0.97	0.239	0.435
ACTAGCAGGCCTAGTTTGGGTCACTCAAACAAAG	1.42	0.276	0.565	-0.626	0.395	1.91	0.883	0.0469
TCGTGTAGATCAGCAGGTTAAGAAAGCTGGCCAA	-0.0746	-0.298	-0.396	0.345	-0.115	0.0652	-0.429	-0.282
CCTTACGGTTCAAGGTTATAGCACGGGTGGTACG	1.39	1.69	1.21	2.6	2.38	2.15	1.41	3.31
ATACCAAGGTGATCGTGAAGTCGTTGATACTAAC	0.398	0.416	0.171	0.398	0.357	1.01	0.796	0.18
ACTAGCAGGCCAAGTTTGGGTCACTCACACAAAG	2.45	2.62	1.68	0.307	1.08	2.56	1.24	0.348
TCATATAGGTAAACGCTAGGTGAAAGTCCGATCT	0.416	0.628	0.523	1.63	0.944	1.52	0.385	0.251
ACTATTAGTTGAGTCGAGGGCAACCGATAGGTTG	1.2	0.788	0.802	0.52	0.607	2.3	0.603	1.05
CCGAGTGGGGCAGAAAGGTTACCATACCATCCGG	2.09	1.63	1.23	-0.568	1.76	0.899	-0.05	0.0724
GCCTGTAGATCAAGGTTAAGAAAGACTAAGCTAA	0.243	0.329	0.0689	0.0892	0.822	1.14	-0.419	-0.568
TAAGACAGGTGAAGGTAACTCAGGTACGCAGTCG	0.812	0.869	0.994	-0.391	0.793	1.48	0.449	0.487

Sequence	PBM binding z-score [1]	PBM binding z-score [2]	PBM binding z-score [3]	PBM binding z-score [4]	PBM binding z-score [5]	PBM binding z-score [6]	PBM binding z-score [7]	PBM binding z-score [8]
TGAATGAGGTGATAAGATCAGGGAACGTTGCAAA	-0.0418	0.599	0.324	-0.998	0.631	1.43	0.185	-0.465
AGAATGAGGTTACCAAAGATCAGGAAAACGCTTG	0.544	2.13	1.58	1.15	2.56	2.88	0.443	0.0267
TCTATTAGTTGAAGGGCAACGGACGAGTCCGTTT	1.19	0.697	0.572	1.53	0.756	0.343	0.0596	1.98
TCGAGTAGGTTACCACTGGGGCATTCAGCTTTCT	0.339	0.939	0.436	0.044	0.129	0.242	-0.96	-0.613
CCTACTGGGCCATCAGGTCATTGCTATCAACGTT	2.55	2.04	1.77	0.254	1.37	3.24	2.94	1.62
TAGCCTAGGTCAGATCGGGCAAGTATACGCTATA	2.01	2.85	3.43	-0.344	1.29	2.98	-0.283	-0.339
CCTCGGAGGACAACAGGAGGTAAGAGCTGCCAGA	0.361	0.652	1.09	-0.216	-0.00959	0.811	-0.12	-0.145
AATACAGGGTCATCGTAGGGCAGAGTACGCACAG	3.67	6.04	5.73	3.64	7.22	4.59	1.42	3.02
ATCTCTACGTAAGACTCAGTTCAGTGAAGAACGC	0.71	0.107	0.393	0.74	0.286	0.601	0.378	1.45
TTACCAAGGTGAAAGGACGTTGATGCACGCCTTG	0.523	0.792	0.651	-0.0859	0.819	1.36	0.386	-0.00942
TCTATTAGTTGATAAGGGCAACCGAAACAGCGGA	1.39	0.857	0.844	1.2	0.562	1.4	0.878	0.573
GCGACTGGGGCATCAGCAGGTTACGATAACTTAA	0.928	0.837	0.545	-0.13	0.313	0.816	-0.273	-0.435
GCTGGTAGGTCAGGTTGGTCAGCTAACGGGTACG	2.87	2.48	3.76	0.0797	1.23	1.12	0.417	0.965
CCTACTGGGCCGTCAGGTCATTGATATCAACGTT	2.18	1.33	1.37	0.28	1.11	3.18	3.49	1.16
TAGCCTAGGTCATCCGGGCCAGTATAGTGTCGGC	3.17	4.1	4.53	1.24	2.96	3.16	1.16	1.42
CGTCAAAGTTCAACTAAGGTAACGCAAAGCACGC	4.28	5.94	6.37	4.62	4.92	5.48	2.13	3.54
TAGCCTACGTCAGATCGGGCCAGTATACGCTATA	-0.763	-0.503	-0.517	-0.801	-0.569	0.901	-0.732	-0.727
ACTAGGAGGCCAAGGGTCACTCAAGATTAGTCCG	3.93	4.72	4.05	0.5	4.48	2.63	0.41	1.51
CCTATTAGTTGACCATAGGGGCAACCGAAGCTCG	1.3	0.669	0.729	0.6	0.362	0.842	0.596	0.581
